# From the supplement of paper PMC4466140
# B1: unnamed (peptide)
# chain: MSPLGAPPPPPHKDH
# Target: AgAbp1
# Experiment: SPOT peptide array binding signal intensity (averaged, normalized) (arbitrary units (background-subtracted, floor 0; scale differs between SH3 domains)); higher = stronger binding of the SH3 domain to the peptide
# Method in brief: (§1)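 SH3 domains from four yeast species were expressed as GST fusions in E. coli BL21(DE3) and purified on glutathione Sepharose. Each was incubated at 10 μg/ml overnight at 4°C in TBS-based blocking buffer on cellulose membranes bearing synthetic 15-mer peptides, in which serines replaced cysteines. Bound protein was detected with anti-GST antibody, an HRP anti-mouse secondary and luminol, then imaged and quantified with Genespotter. The binding signal is the normalized, background-subtracted spot intensity averaged over replicates, in arbitrary units that are not the same from one domain to another.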
row,Binder,SPOT peptide array binding signal intensity
1,B1,≤ 0

# Target: AgBbc1
# Experiment: as above
# Method in brief: as §1
row,Binder,SPOT peptide array binding signal intensity
1,B1,≤ 0

# Target: AgBem1-D1
# Experiment: as above
# Method in brief: as §1
row,Binder,SPOT peptide array binding signal intensity
1,B1,≤ 0

# Target: AgBzz1-D1
# Experiment: as above
# Method in brief: as §1
row,Binder,SPOT peptide array binding signal intensity
1,B1,6.5

# Target: AgBzz1-D2
# Experiment: as above
# Method in brief: as §1
row,Binder,SPOT peptide array binding signal intensity
1,B1,9

# Target: AgCyk3
# Experiment: as above
# Method in brief: as §1
row,Binder,SPOT peptide array binding signal intensity
1,B1,1

# Target: AgFus1
# Experiment: as above
# Method in brief: as §1
row,Binder,SPOT peptide array binding signal intensity
1,B1,1.5

# Target: AgHof1
# Experiment: as above
# Method in brief: as §1
row,Binder,SPOT peptide array binding signal intensity
1,B1,≤ 0

# Target: AgHse1
# Experiment: as above
# Method in brief: as §1
row,Binder,SPOT peptide array binding signal intensity
1,B1,23

# Target: AgLsb1
# Experiment: as above
# Method in brief: as §1
row,Binder,SPOT peptide array binding signal intensity
1,B1,≤ 0

# Target: AgLsb4
# Experiment: as above
# Method in brief: as §1
row,Binder,SPOT peptide array binding signal intensity
1,B1,≤ 0

# Target: AgMyo5
# Experiment: as above
# Method in brief: as §1
row,Binder,SPOT peptide array binding signal intensity
1,B1,449

# Target: AgNbp2
# Experiment: as above
# Method in brief: as §1
row,Binder,SPOT peptide array binding signal intensity
1,B1,5

# Target: AgRvs167
# Experiment: as above
# Method in brief: as §1
row,Binder,SPOT peptide array binding signal intensity
1,B1,1

# Target: AgSho1
# Experiment: as above
# Method in brief: as §1
row,Binder,SPOT peptide array binding signal intensity
1,B1,4

# Target: AgSla1-D1-D2
# Experiment: as above
# Method in brief: as §1
row,Binder,SPOT peptide array binding signal intensity
1,B1,2

# Target: AgSla1-D3
# Experiment: as above
# Method in brief: as §1
row,Binder,SPOT peptide array binding signal intensity
1,B1,≤ 0

# Target: CaAbp1-D1
# Experiment: as above
# Method in brief: as §1
row,Binder,SPOT peptide array binding signal intensity
1,B1,≤ 0

# Target: CaAbp1-D2
# Experiment: as above
# Method in brief: as §1
row,Binder,SPOT peptide array binding signal intensity
1,B1,≤ 0

# Target: CaBbc1
# Experiment: as above
# Method in brief: as §1
row,Binder,SPOT peptide array binding signal intensity
1,B1,0.5

# Target: CaBem1-D1
# Experiment: as above
# Method in brief: as §1
row,Binder,SPOT peptide array binding signal intensity
1,B1,≤ 0

# Target: CaBzz1-D1
# Experiment: as above
# Method in brief: as §1
row,Binder,SPOT peptide array binding signal intensity
1,B1,10

# Target: CaBzz1-D2
# Experiment: as above
# Method in brief: as §1
row,Binder,SPOT peptide array binding signal intensity
1,B1,3.25

# Target: CaCyk3
# Experiment: as above
# Method in brief: as §1
row,Binder,SPOT peptide array binding signal intensity
1,B1,≤ 0

# Target: CaFus1
# Experiment: as above
# Method in brief: as §1
row,Binder,SPOT peptide array binding signal intensity
1,B1,42

# Target: CaHof1
# Experiment: as above
# Method in brief: as §1
row,Binder,SPOT peptide array binding signal intensity
1,B1,0.75

# Target: CaHse1
# Experiment: as above
# Method in brief: as §1
row,Binder,SPOT peptide array binding signal intensity
1,B1,5.75

# Target: CaLsb1
# Experiment: as above
# Method in brief: as §1
row,Binder,SPOT peptide array binding signal intensity
1,B1,0.75

# Target: CaLsb4
# Experiment: as above
# Method in brief: as §1
row,Binder,SPOT peptide array binding signal intensity
1,B1,≤ 0

# Target: CaMyo5
# Experiment: as above
# Method in brief: as §1
row,Binder,SPOT peptide array binding signal intensity
1,B1,46.5

# Target: CaNbp2
# Experiment: as above
# Method in brief: as §1
row,Binder,SPOT peptide array binding signal intensity
1,B1,≤ 0

# Target: CaRvs167
# Experiment: as above
# Method in brief: as §1
row,Binder,SPOT peptide array binding signal intensity
1,B1,0.833

# Target: CaRvs167-3
# Experiment: as above
# Method in brief: as §1
row,Binder,SPOT peptide array binding signal intensity
1,B1,≤ 0

# Target: CaSho1
# Experiment: as above
# Method in brief: as §1
row,Binder,SPOT peptide array binding signal intensity
1,B1,≤ 0

# Target: CaSla1-D1-D2
# Experiment: as above
# Method in brief: as §1
row,Binder,SPOT peptide array binding signal intensity
1,B1,≤ 0

# Target: CaSla1-D3
# Experiment: as above
# Method in brief: as §1
row,Binder,SPOT peptide array binding signal intensity
1,B1,≤ 0

# Target: ScAbp1
# Experiment: as above
# Method in brief: as §1
row,Binder,SPOT peptide array binding signal intensity
1,B1,≤ 0

# Target: ScBbc1
# Experiment: as above
# Method in brief: as §1
row,Binder,SPOT peptide array binding signal intensity
1,B1,≤ 0

# Target: ScBem1-D1
# Experiment: as above
# Method in brief: as §1
row,Binder,SPOT peptide array binding signal intensity
1,B1,≤ 0

# Target: ScBzz1-D1
# Experiment: as above
# Method in brief: as §1
row,Binder,SPOT peptide array binding signal intensity
1,B1,1.5

# Target: ScBzz1-D2
# Experiment: as above
# Method in brief: as §1
row,Binder,SPOT peptide array binding signal intensity
1,B1,1

# Target: ScCyk3
# Experiment: as above
# Method in brief: as §1
row,Binder,SPOT peptide array binding signal intensity
1,B1,≤ 0

# Target: ScFus1
# Experiment: as above
# Method in brief: as §1
row,Binder,SPOT peptide array binding signal intensity
1,B1,≤ 0

# Target: ScHof1
# Experiment: as above
# Method in brief: as §1
row,Binder,SPOT peptide array binding signal intensity
1,B1,≤ 0

# Target: ScHse1
# Experiment: as above
# Method in brief: as §1
row,Binder,SPOT peptide array binding signal intensity
1,B1,≤ 0

# Target: ScLsb1
# Experiment: as above
# Method in brief: as §1
row,Binder,SPOT peptide array binding signal intensity
1,B1,≤ 0

# Target: ScLsb2
# Experiment: as above
# Method in brief: as §1
row,Binder,SPOT peptide array binding signal intensity
1,B1,≤ 0

# Target: ScLsb3
# Experiment: as above
# Method in brief: as §1
row,Binder,SPOT peptide array binding signal intensity
1,B1,≤ 0

# Target: ScLsb4
# Experiment: as above
# Method in brief: as §1
row,Binder,SPOT peptide array binding signal intensity
1,B1,≤ 0

# Target: ScMyo3
# Experiment: as above
# Method in brief: as §1
row,Binder,SPOT peptide array binding signal intensity
1,B1,700

# Target: ScMyo5
# Experiment: as above
# Method in brief: as §1
row,Binder,SPOT peptide array binding signal intensity
1,B1,751

# Target: ScNbp2
# Experiment: as above
# Method in brief: as §1
row,Binder,SPOT peptide array binding signal intensity
1,B1,≤ 0

# Target: ScPex13
# Experiment: as above
# Method in brief: as §1
row,Binder,SPOT peptide array binding signal intensity
1,B1,≤ 0

# Target: ScRvs167
# Experiment: as above
# Method in brief: as §1
row,Binder,SPOT peptide array binding signal intensity
1,B1,2

# Target: ScSho1
# Experiment: as above
# Method in brief: as §1
row,Binder,SPOT peptide array binding signal intensity
1,B1,≤ 0

# Target: ScSla1-D1-D2
# Experiment: as above
# Method in brief: as §1
row,Binder,SPOT peptide array binding signal intensity
1,B1,≤ 0

# Target: ScSla1-D3
# Experiment: as above
# Method in brief: as §1
row,Binder,SPOT peptide array binding signal intensity
1,B1,≤ 0

# Target: SpAbp1-D1
# Experiment: as above
# Method in brief: as §1
row,Binder,SPOT peptide array binding signal intensity
1,B1,≤ 0

# Target: SpBbc1
# Experiment: as above
# Method in brief: as §1
row,Binder,SPOT peptide array binding signal intensity
1,B1,≤ 0

# Target: SpBzz1-D1
# Experiment: as above
# Method in brief: as §1
row,Binder,SPOT peptide array binding signal intensity
1,B1,324

# Target: SpBzz1-D2
# Experiment: as above
# Method in brief: as §1
row,Binder,SPOT peptide array binding signal intensity
1,B1,≤ 0

# Target: SpCyk3
# Experiment: as above
# Method in brief: as §1
row,Binder,SPOT peptide array binding signal intensity
1,B1,≤ 0

# Target: SpHof1
# Experiment: as above
# Method in brief: as §1
row,Binder,SPOT peptide array binding signal intensity
1,B1,1

# Target: SpHof1-2
# Experiment: as above
# Method in brief: as §1
row,Binder,SPOT peptide array binding signal intensity
1,B1,≤ 0

# Target: SpHof1-3
# Experiment: as above
# Method in brief: as §1
row,Binder,SPOT peptide array binding signal intensity
1,B1,0.5

# Target: SpHse1
# Experiment: as above
# Method in brief: as §1
row,Binder,SPOT peptide array binding signal intensity
1,B1,≤ 0

# Target: SpLsb1
# Experiment: as above
# Method in brief: as §1
row,Binder,SPOT peptide array binding signal intensity
1,B1,≤ 0

# Target: SpLsb4
# Experiment: as above
# Method in brief: as §1
row,Binder,SPOT peptide array binding signal intensity
1,B1,≤ 0

# Target: SpMyo1
# Experiment: as above
# Method in brief: as §1
row,Binder,SPOT peptide array binding signal intensity
1,B1,1060

# Target: SpNbp2
# Experiment: as above
# Method in brief: as §1
row,Binder,SPOT peptide array binding signal intensity
1,B1,≤ 0

# Target: SpPex13
# Experiment: as above
# Method in brief: as §1
row,Binder,SPOT peptide array binding signal intensity
1,B1,≤ 0

# Target: SpRvs167
# Experiment: as above
# Method in brief: as §1
row,Binder,SPOT peptide array binding signal intensity
1,B1,12.7

# Target: SpSla1-D1-D2
# Experiment: as above
# Method in brief: as §1
row,Binder,SPOT peptide array binding signal intensity
1,B1,≤ 0

# Target: SpSla1-D3
# Experiment: as above
# Method in brief: as §1
row,Binder,SPOT peptide array binding signal intensity
1,B1,≤ 0
